Measured values reported in PubChem BioAssay.
The source made the active and inactive calls.

Columns and labels:
[1] = system: PRMT1 (protein arginine N-methyltransferase 1); experiment: PRMT1 binders on small-molecule microarrays, primary screen, biochemical, small-molecule microarray, 635 nm fluorescence (AID 1088); conditions: small-molecule microarray binding, higher = more signal;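 further: binding of Prmt1 protein to compounds spotted on small-molecule microarray slides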
[2] = yeast growth modulation, basal conditions, primary screen, YJM789 clinical isolate, OD600, 24 h (AID 1089);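 further: growth of clinical yeast isolate S. cerevisiae YJM 789 seeded 1000 cells per well; test concentration not given here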; conditions: S. cerevisiae YJM789 growth, higher = more signal, called active from +8 up or from −8 down
[3] = fission yeast growth modulation, primary screen, strain 972, OD600, 24 h, no modulator (AID 1090);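 further: basal condition with compound alone and no growth modifier present; test concentration not given here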; conditions: S. pombe 972 growth, higher = more signal, called active from +8 up or from −8 down
[4] = S. cerevisiae growth modulation with rapamycin, primary screen, strain BY4716, OD600, 96 h (AID 1091); conditions: higher = more signal, called active from +8 up or from −8 down; further: test concentration not given here
[5] = target: Torsin-1A-interacting protein 2 (Homo sapiens) (UniProt Q8NFQ8); experiment: LULL1 binders on small-molecule microarray, primary screen, cell lysate, human LULL1 lysate, 635/667 nm fluorescence (AID 1092); conditions: hLULL1 lysate binding, 635 nm fluorescence, higher = more signal;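 further: probe is lysate of COS7 cells overexpressing human LULL1; score merges per-feature 667 nm fluorescence with signal-to-noise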
Torsin-1A-interacting protein 2 (Homo sapiens), sequence (Q8NFQ8 whole entry, looked up): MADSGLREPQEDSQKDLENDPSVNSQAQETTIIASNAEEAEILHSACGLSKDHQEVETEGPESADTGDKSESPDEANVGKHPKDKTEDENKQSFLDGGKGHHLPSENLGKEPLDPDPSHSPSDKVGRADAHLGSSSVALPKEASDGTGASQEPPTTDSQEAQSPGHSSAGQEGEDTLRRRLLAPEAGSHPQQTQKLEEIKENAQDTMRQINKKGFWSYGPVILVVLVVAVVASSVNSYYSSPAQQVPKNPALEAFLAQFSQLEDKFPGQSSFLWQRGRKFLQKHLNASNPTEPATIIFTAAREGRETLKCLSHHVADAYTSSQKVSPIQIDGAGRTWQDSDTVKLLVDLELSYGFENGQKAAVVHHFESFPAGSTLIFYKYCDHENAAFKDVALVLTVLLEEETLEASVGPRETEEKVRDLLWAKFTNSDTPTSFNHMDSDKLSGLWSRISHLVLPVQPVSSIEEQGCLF

[6] = E. coli growth modulation, two-sided OD650, primary screen, E. coli filamentation project, strain DRC41, 24 h (AID 1093); conditions: OD650, 24 h, higher = more signal, called active from +8 up or from −8 down;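 further: MC1000 strain lacking acrAB efflux and sulA so SOS filamentation is blocked; test concentration not given here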
[7] = small-molecule microarray binders of probe aLefty2, primary screen, biochemical, biotinylated probe, 635/667 nm fluorescence (AID 1094); conditions: higher = more signal;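 further: score merges spot fluorescence near 667 nm with spot signal-to-noise ratio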
[8] = system: Noggin (protein binding on small-molecule microarray); experiment: Noggin binders on small-molecule microarray, primary screen, biochemical, 635/667 nm fluorescence (AID 1095); conditions: 635 nm fluorescence, higher = more signal;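 further: score merges 667 nm feature fluorescence with signal to noise over triplicate slides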
[9] = target: Neurogenic locus notch homolog protein 3 (Homo sapiens) (UniProt Q9UM47); experiment: NOTCH3 binders on small-molecule microarray, primary screen, biochemical, 635/667 nm fluorescence (AID 1096); conditions: NOTCH3 binding, 635 nm fluorescence, higher = more signal
Neurogenic locus notch homolog protein 3 (Homo sapiens), sequence (Q9UM47 whole entry, looked up): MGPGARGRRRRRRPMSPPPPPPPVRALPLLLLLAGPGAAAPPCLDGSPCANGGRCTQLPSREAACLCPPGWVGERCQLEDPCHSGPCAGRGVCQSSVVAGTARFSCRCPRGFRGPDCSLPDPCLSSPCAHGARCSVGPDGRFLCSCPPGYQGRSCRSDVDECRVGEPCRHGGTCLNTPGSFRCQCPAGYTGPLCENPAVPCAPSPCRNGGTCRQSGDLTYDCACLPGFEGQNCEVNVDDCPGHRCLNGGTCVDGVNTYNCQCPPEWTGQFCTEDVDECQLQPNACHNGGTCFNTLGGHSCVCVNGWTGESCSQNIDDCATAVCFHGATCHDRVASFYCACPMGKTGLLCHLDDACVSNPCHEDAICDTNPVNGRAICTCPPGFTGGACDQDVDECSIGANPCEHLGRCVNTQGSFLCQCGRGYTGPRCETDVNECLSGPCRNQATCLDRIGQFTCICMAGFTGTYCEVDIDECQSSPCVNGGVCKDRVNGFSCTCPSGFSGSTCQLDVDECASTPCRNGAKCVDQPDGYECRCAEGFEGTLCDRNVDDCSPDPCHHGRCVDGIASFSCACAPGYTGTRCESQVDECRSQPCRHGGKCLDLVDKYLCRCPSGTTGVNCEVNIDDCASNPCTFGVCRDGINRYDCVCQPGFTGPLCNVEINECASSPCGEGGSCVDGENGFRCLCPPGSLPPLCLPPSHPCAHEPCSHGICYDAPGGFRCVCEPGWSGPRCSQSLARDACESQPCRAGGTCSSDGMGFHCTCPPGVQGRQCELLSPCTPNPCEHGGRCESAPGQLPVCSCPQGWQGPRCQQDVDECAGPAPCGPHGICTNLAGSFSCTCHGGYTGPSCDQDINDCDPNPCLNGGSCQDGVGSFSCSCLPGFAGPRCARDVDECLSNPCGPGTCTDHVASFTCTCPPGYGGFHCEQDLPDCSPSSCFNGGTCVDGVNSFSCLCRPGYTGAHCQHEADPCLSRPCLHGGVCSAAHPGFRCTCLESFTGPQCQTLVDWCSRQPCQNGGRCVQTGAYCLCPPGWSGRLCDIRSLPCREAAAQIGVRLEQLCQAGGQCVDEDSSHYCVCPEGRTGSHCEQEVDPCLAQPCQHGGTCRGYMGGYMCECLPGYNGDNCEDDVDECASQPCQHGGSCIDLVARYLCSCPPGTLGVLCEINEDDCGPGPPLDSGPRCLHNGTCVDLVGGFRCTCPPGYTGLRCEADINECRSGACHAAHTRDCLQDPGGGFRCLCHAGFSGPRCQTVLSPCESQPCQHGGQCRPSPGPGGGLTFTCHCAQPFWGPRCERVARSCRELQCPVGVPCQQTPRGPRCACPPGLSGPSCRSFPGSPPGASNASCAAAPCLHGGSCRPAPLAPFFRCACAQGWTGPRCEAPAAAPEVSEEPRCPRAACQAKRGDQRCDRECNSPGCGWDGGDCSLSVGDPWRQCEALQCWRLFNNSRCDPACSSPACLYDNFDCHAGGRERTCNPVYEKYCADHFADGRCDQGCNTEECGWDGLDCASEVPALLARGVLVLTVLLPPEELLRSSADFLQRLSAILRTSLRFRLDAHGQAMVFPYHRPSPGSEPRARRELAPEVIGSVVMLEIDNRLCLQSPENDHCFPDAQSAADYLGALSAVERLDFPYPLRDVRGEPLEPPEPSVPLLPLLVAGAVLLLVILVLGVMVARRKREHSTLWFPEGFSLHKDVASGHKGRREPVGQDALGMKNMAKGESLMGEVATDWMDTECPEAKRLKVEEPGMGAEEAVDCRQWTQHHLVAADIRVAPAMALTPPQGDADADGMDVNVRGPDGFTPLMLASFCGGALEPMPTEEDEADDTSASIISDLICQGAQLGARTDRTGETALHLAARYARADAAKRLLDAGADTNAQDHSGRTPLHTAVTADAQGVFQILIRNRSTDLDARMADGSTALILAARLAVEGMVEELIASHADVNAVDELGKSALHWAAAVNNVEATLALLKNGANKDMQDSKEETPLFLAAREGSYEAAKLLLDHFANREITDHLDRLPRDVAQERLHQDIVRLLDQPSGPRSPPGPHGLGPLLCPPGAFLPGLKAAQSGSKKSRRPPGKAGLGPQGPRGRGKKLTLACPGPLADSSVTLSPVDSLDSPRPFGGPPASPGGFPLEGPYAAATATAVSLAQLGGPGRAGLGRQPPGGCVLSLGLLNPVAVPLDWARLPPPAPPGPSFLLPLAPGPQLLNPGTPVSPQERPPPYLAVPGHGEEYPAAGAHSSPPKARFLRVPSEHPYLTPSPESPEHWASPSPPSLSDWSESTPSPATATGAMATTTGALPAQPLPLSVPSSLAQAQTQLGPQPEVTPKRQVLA

[10] = small-molecule microarray binders of probe aEGFR, primary screen, biochemical, biotinylated probe, 635/667 nm fluorescence (AID 1097); conditions: higher = more signal;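 further: probe is a biotinylated anti-EGFR antibody binding compounds printed on slides; score combines fluorescence near 667 nm and signal to noise of each spot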

Q: For `C=CCC(OC(C)=O)[C@@H]1[C@@H](N(Cc2ccc(-c3ccccc3)cc2)C(=O)c2ccc(-c3ccccc3)cc2)c2cc(OCCCO)ccc2N1C(=O)c1ccc2ccccc2n1` (stereo not given in full), which composite z-score [1] is on record?
A: 0.474

Q: And the z-score [2]?
A: -0.755 (inactive)

Q: What about the z-score [3] of the same molecule?
A: -0.638 (inactive)

Q: What about the z-score [4] of the same molecule?
A: -0.0474 (inactive)

Q: What about the composite z-score [5] of the same molecule?
A: 0.183

Q: And the z-score [6]?
A: 0.853 (inactive)

Q: What about the composite z-score [7] of the same molecule?
A: 0.121

Q: And the composite z-score [8]?
A: 0.408

Q: What about the composite z-score [9] of the same molecule?
A: 0.361

Q: And the composite z-score [10]?
A: -0.0494

Q: Which results are given for `CCN(CC)c1ccc(N2CC=CC34O[C@@H]5C=CCOC(=O)[C@@H]5[C@H]3C(=O)N(CCO)[C@@H]4C2=O)cc1` (stereo not given in full)?
A: composite z-score [1]: -0.503; z-score [2]: 0.907 (inactive); z-score [3]: -1.02 (inactive); z-score [4]: -0.108 (inactive); composite z-score [5]: 0.174; z-score [6]: 1.47 (inactive); composite z-score [7]: -0.0041; composite z-score [8]: -1.35; composite z-score [9]: -0.373; composite z-score [10]: -0.334

Q: With `CO[C@H]1O[C@H](CO)[C@@H](OC(=O)Nc2ccc(C(F)(F)F)cc2)[C@H](OC(=O)Nc2ccccc2-c2ccccc2)[C@@H]1OC(=O)Nc1ccccc1-c1ccccc1` as the molecule, how does the composite z-score [1] read?
A: 1.54

Q: And the z-score [2]?
A: 0.94 (inactive)

Q: What about the z-score [3] of the same molecule?
A: 1.25 (inactive)

Q: And the z-score [4]?
A: 4.92 (inactive)

Q: And the composite z-score [5]?
A: 2.4

Q: What about the z-score [6] of the same molecule?
A: 0.193 (inactive)

Q: What about the composite z-score [7] of the same molecule?
A: 0.33

Q: And the composite z-score [8]?
A: 1.32

Q: What about the composite z-score [9] of the same molecule?
A: 1.02

Q: What about the composite z-score [10] of the same molecule?
A: 0.0752

Q: Which results are given for `COCCOC(=O)N1C(=O)[C@@]2(c3cc(C#CCC(C(=O)OC)C(=O)OC)ccc31)[C@H](c1ccc(OCCO)cc1)N1[C@H](c3ccccc3)[C@H](c3ccccc3)OC(=O)[C@H]1[C@@H]2C(=O)N1CCCCCCC1`?
A: composite z-score [1]: 1.56; z-score [2]: 1.9 (inactive); z-score [3]: 0.911 (inactive); z-score [4]: 3.67 (inactive); composite z-score [5]: 3.6; z-score [6]: 1.43 (inactive); composite z-score [7]: 1.68; composite z-score [8]: 1.43; composite z-score [9]: 1.06; composite z-score [10]: 1.03

Q: Which composite z-score [1] does the source give for `CN(C)CCCC[C@@H]1NC(=O)[C@H]2C[C@@H](C(=O)O)[C@@H](c3cccc(OCCO)c3)N2C1=O` here?
A: 1.4

Q: And the z-score [2]?
A: -0.733 (inactive)

Q: What about the z-score [3] of the same molecule?
A: -1.36 (inactive)

Q: What about the z-score [4] of the same molecule?
A: 0.102 (inactive)

Q: What about the composite z-score [5] of the same molecule?
A: 2.1

Q: And the z-score [6]?
A: 0.579 (inactive)

Q: What about the composite z-score [7] of the same molecule?
A: 0.495

Q: What about the composite z-score [8] of the same molecule?
A: 1.19

Q: And the composite z-score [9]?
A: 0.87

Q: What about the composite z-score [10] of the same molecule?
A: 0.169

Q: For `[N-]=[N+]=NCc1ccccc1C[C@]1(C(=O)N2CCCCC2)N=C(c2ccc(OCCCO)cc2)O[C@H]1c1ccccc1`, which composite z-score [1] is on record?
A: 0.762

Q: And the z-score [2]?
A: 0.202 (inactive)

Q: What about the z-score [3] of the same molecule?
A: -1.1 (inactive)

Q: And the z-score [4]?
A: 22.5 (active)

Q: And the composite z-score [5]?
A: 2.46

Q: What about the z-score [6] of the same molecule?
A: 1.31 (inactive)

Q: What about the composite z-score [7] of the same molecule?
A: 0.124

Q: And the composite z-score [8]?
A: 0.0914

Q: And the composite z-score [9]?
A: 0.344

Q: And the composite z-score [10]?
A: -0.125
